Source: PubChem BioAssay (NCI)
The panel holds about 83,000 compounds, 20% with a hit somewhere; the sample as a whole holds those more often.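 96-well plates, one dose, 48 hours. Percent growth reported; active if below 10.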 A number with no mark means an inactive call. Activity calls are given as the source filed them.

Tested on: SR leukemia
Assay: NCI-60 one-dose screen, 48 h (100 = growth as untreated, 0 = no growth, -100 = all killed)
Conditions: 10 µM unless noted

Compound | growth
Cn1c(=O)c2[nH]c(SC/C(=N/O)c3ccc(Br)cc3)nc2n(C)c1=O | 60.4%
Cc1c2ncccc2nc2[nH]c3ccc(OCCN(C)C)cc3c12 | 12.8%
COc1ccc(-c2cc(C(=O)N3N=C(c4ccc(N)cc4)CC3c3ccc(Cl)cc3)c3ccccc3n2)cc1 (centres undefined) | 14.5%
Cc1oc(-c2ccc(Cl)cc2)nc1C1=NN(C(=O)c2ccncc2)C(c2ccccc2)C1 (centres undefined) | 101%
Nc1cc(C(=O)O)cc(-n2c(O)c(C=C3N=c4ccccc4=N3)sc2=S)c1 | 121%
Nc1ncnc2c1N=C(c1ccc(F)cc1)CC(c1cccc(Nc3ccnc4cc(Cl)ccc34)c1)N2 (centres undefined) | 0.875% (active)
CCNC(=O)N1CCc2c(Br)c3c(c(OC)c2C1Cc1ccc(OC)cc1)OCO3 (centres undefined) | 33.1%
Nc1nc2ccccc2c2c(=O)c3cc(Cl)ccc3sc12 | 94.8%
Cc1ccc(S(=O)(=O)c2nc(-c3ccccc3)oc2SCC(N)=O)cc1 | 94.6%
CCCN(CCSSCCNc1nc(N(C)O)nc(N(C)O)n1)c1nc(N(C)O)nc(N(C)O)n1 | 129%
COc1cc(C=C2C(=O)NC(=S)NC2=O)cc(CN2CCCC2)c1O | 107%
Cc1cc(C)c2c(c1)N(C)c1ncnc(-n3c(C)nc4cc(C)ccc43)c1CC2C (centres undefined) | 11.3%
COC1/C=C/OC2(C)Oc3c(C)c(O)c4c(O)c(c(/C=N/N(c5ccccc5)c5ccccc5)c(O)c4c3C2=O)NC(=O)C(C)=C/C=C/C(C)C(O)C(C)C(O)C(C)C(OC(C)=O)C1C (centres undefined) | 30.9%
CN(C)Cc1cc(C(C)(C)C)cc(Br)c1O | 107%
COC(=O)c1ccc2c(c1)c1c(C)c3cnccc3c(C)c1n2C | 18.2%
CN(C)CCCn1c2c(c3cnccc3c1=O)C(=O)c1ccccc1-2 | -8.62% (active)
O=C(NNc1nc2cc(F)ccc2n2c(CN3CCOCC3)ccc12)c1ccccc1 | 3.49% (active)
CCOC(=O)C/C(=N\Nc1cc(=O)[nH]c2ccc(OC)cc12)C(=O)OCC | 67%
COc1ccc(/C=C(/C(=O)N2CCNCC2)c2cc(OC)c(OC)c(OC)c2)cc1O | 3.13% (active)
COC(=O)[C@]1(C)CCC[C@]2(C)[C@H]3C[C@@H]4[C@H]5[C@@H]6CC/C(=N\OCC/C(N)=N/O)[C@H]5[C@@]3(CC[C@H]21)CC4(C(C)C)O6 | 5.07% (active)

Compound | growth
CC/C(=C(\c1ccc(Cl)cc1)c1ccc(OCCN2CCCCC2)cc1)c1ccc(O)cc1 | -11.2% (active)
CCN(CC)CCOc1ccc(/C(=C(\C)Cc2ccc(OC)cc2)c2ccc(OC(=O)NCc3ccccc3)cc2)cc1 | -53% (active)
O=[N+]([O-])c1c(O)c(Cl)cc(Cl)c1Cl | 87.9%
C=CC(=O)Nc1cccc(Oc2nccc(Nc3nnc(-c4ccc(Br)cc4)s3)n2)c1 | 89.3%
O=S(=O)(Nc1ccc2ccccc2c1)c1ccc(-c2cnc(C3CC3)o2)cc1 | 16.5%
CCCCCc1ccc(S(=O)(=O)Nc2ccc3nc(N)oc3c2)cc1 | 31.1%
C=CCN=c1sc(-c2ccc3ccccc3c2)cn1NC(=O)c1cc2ccc1CCc1ccc(cc1)CC2 | 39.1%
c1cc(OCCN2CCCCCC2)ccc1CNc1ccc2nc(CCC3CCCCC3)[nH]c2c1 | 26.1%
CC1=C2CC/C(C)=C/CC[C@]3(C)O[C@H]3CC/C(C)=C/[C@H]2OC1 | 87.6%
COc1ccc(C(O)c2cc3c(N)c(C(=O)Nc4cccc5ccccc45)sc3nc2C)cc1 (centres undefined) | 12.7%
CCOc1ncc([N+](=O)[O-])c(OCC)n1 | 93.7%
COc1ccc(C2[C@@H](Cl)C(=O)N2c2cc(OC)c(OC)c(OC)c2)cc1Cl (some centres undefined) | 5.49% (active)
CS(=O)(=O)c1ccc(-c2nc3ccccc3n2CC(=O)N/N=C/c2ccccc2)cc1 | 99.1%
CN1CCN(c2ccc(NC3=CC(=O)c4ncncc4C3=O)cc2)CC1 | -5.62% (active)
Cn1c(=O)[nH]c(=O)c2nc3c(nc21)-c1ccccc1C3=O | 100%
COc1ccc(-c2cc(C(=O)N3N=C(c4ccc(N)cc4)CC3c3ccc(Cl)cc3)c3cc(OC)ccc3n2)cc1 (centres undefined) | 20.9%
O=c1cc(CP(=O)(O)O)c2cc(O)c(-c3ccccc3)cc2o1 | 95.2%
O=C1c2cccnc2C(=O)c2c1c(C(=O)OCCc1ccccn1)c1ccccn21 | -10.9% (active)
Cc1cc(C(=O)CCCC(=O)c2cc(C)c(O)c(C)c2)cc(C)c1O | 81.9%
